In the library only some 2.3% were active in any assay of this set; here they are far more common.
Tau fluor counter – counter-screen for tau fibril formation inhibitors | tau K18 P301L Alexa594 fluorescence, heparin fibrillization | Potency, µM (highest dose often 57.7 µM) | 0.93% of 280,000 active; also: nearly all actives have a fitted effect of over 55% in size
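Human K18 P301L tau (15 uM unlabeled plus 0.24 uM Alexa 594-labeled, final) in 100 mM sodium acetate pH 7 was mixed with compound and 20 uM heparin and incubated 6 hr at 37 C.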
FBPA coupling cs – inhibits coupling enzyme system, counter-screen for aldolase hits. activity change, negative = inhibition, % at 58.2 µM, hits read low. 0.67% of 290,000 active. AID 2472. coupling enzyme system counterscreen, AmpLite Red fluorescence; in the data active = activity change below about -30%
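Final compound at 57.5 uM, incubated 10 min at RT with coupling enzyme reagent (glyceraldehyde-3-phosphate), then 20 min with substrate and AmpLite Red detection. Fluorescence read at 525/598 nm; tests interference with the coupling assay, not aldolase inhibition.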
Tau ThT inhib – blocks human tau fibril formation measured by thioflavin T; P10636; recombinant tau K18 P301L, heparin-induced fibrillization, ThT fluorescence; Potency, µM (titrated, usually from 57.4 µM), most hits filed as inhibitors; 2.1% of 270,000 active; also: nearly all actives have a fitted effect of over 55% in size
Target sequence (P10636 561-689 P618L limits assumed): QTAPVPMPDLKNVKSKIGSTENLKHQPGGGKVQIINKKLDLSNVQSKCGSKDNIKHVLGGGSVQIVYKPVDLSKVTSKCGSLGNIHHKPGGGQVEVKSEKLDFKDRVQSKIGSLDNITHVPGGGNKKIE
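Fibril formation assay: tau K18 P301L at 15 uM with trace Alexa 594 label, heparin inducer 20 uM, pH 7 sodium acetate buffer, 37 C for 6 hr; endpoint ThT signal.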
Tau FP inhib – blocks human tau fibril formation measured by polarization. AID 1468. P10636. K18 P301L tau heparin fibrillization, Alexa594 FP, 6 h. Potency, µM (titrated, usually from 57.7 µM), hits mostly inhibitors. 0.39% of 280,000 active; also: nearly all actives have a fitted effect of over 55% in size
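Recombinant K18 P301L […], labeled with Alexa 594 at 0.24 uM over 15 uM unlabeled; heparin inducer 20 uM final; 37 C, 6 hr; FP endpoint.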
USP1-UAF1 inh – inhibitors of human USP1/UAF1 deubiquitinase; recombinant USP1/UAF1, Ub-Rhodamine cleavage fluorescence; 0.23% of 390,000 active; O94782; Potency, µM (top dose mostly 57.1 µM), usual class: inhibitors; also: nearly all actives have a fitted effect of over 60% in size
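1 nM enzyme complex + cpd, 15 min RT; start with Ub-Rho 150nM final; kinetic fluorescence ex 480/em 540, 6 reads q60 s. Buffer 50mM HEPES pH 7.8, 0.5mM EDTA, 0.1 mg/ml BSA, 1mM TCEP, 0.01% Tween-20.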
Numbers stand for hits; . = inactive; ? = inconclusive; / = no result given; [ ] = another dose, or the depositor's remark. Unless noted, calls follow the shape of the dose curve; as a rule, active = well fitted curve in the direction sought with a large enough effect; inconclusive = small, poorly fitted or top-dose-only effect, or another doubt; inactive = no such curve, though single readings can be large; an effect the other way counts as inactive or inconclusive.

SMILES	Tau fluor counter	FBPA coupling cs	Tau ThT inhib	Tau FP inhib	USP1-UAF1 inh
Cc1ccc(CNC(=O)c2ccc(CS(=O)(=O)Cc3ccc(F)cc3)o2)cc1	.	/	.	.	.
O=C(c1ccc(NS(=O)(=O)c2cccs2)cc1)N1CCOCC1	/	/	/	/	.
O=C(CS)Nc1ccc2ccccc2c1	?	.	25.1µM	?	.
Oc1ccc(/C=N/Nc2ccnc3cc(Cl)ccc23)cc1O	16µM[quencher]	.	10µM	.	?
Cc1ccc(SCCc2cc[n+](CC(=O)c3ccccc3)cc2)cc1	.	.	.	.[2.34 µM]	?
CC(=O)c1c(C)[nH]c(C2=NNC(=NC(C)(C)C)SC2)c1C	.	.	?	?	.
Cc1cccc(N2CCc3c2nc2ccc(Br)cc2c3N)c1	16µM[quencher]	.	28µM	?	.
CN1CCc2c(sc3c2C(=O)NC(c2ccc(C(C)(C)C)cc2)N3)C1 (configuration not stated)	.	/	16µM	?	?
CCC1=NNc2cccc3c(OC)ccc1c23	?	.	13µM	?	/
COc1cc(/C=C2\SC(N3CCc4ccccc4C3)=NC2=O)cc(OC)c1OC	.	.	?	.	.
CCOc1ccc(C(=O)Nc2c(C(=O)Nc3ccccc3F)oc3ccccc23)cc1OCC	.	/	.	.	.
Oc1nc(Nc2ccc(F)cc2)sc1/C=C1\C=Nc2ccccc21	7.1µM[quencher]	.	4.5µM	.	.
Cc1ccccc1-c1cc(C(=O)Nc2sc(C)c(C)c2C(N)=O)c2ccccc2n1	?	.	22µM	?	.
COc1ccc(C(=O)/C=C/c2ccc(OC)cc2OC)c(O)c1	.	.	18µM	.	.
CC(=O)n1cc(N(C(=O)CCl)c2ccc(Cl)cc2)c2ccccc21	.	.	28.2µM	.	.
CCN(CC)c1ccc(C(=O)Nc2ccc3nc(N(CC)CC)cc(C)c3c2)cc1	14µM[quencher]	/	3.5µM	.	.
Cc1nn(C)c(Sc2ccccc2N)c1[N+](=O)[O-]	.	.	31.6µM	?	.
C[C@@]12CCc3occc3[C@H]1CC[C@]13CC(=O)[C@@H](CC[C@H]12)C3	/	.	/	/	/
Cc1cn([C@H]2C[C@H](O)[C@@H](CNCc3ccc(F)c(N4CCOCC4)c3)O2)c(=O)[nH]c1=O	/	/	/	/	.
CC(C)c1ccc(CNc2ccc3c(c2)ncn3C)cc1	/	.	/	/	.
O=[N+]([O-])c1cccc(/C=C/c2ccc3cccc(O)c3n2)c1	/	.	/	/	.
O=C(/C=C/c1ccc2c(c1)OCO2)c1ccccn1	.	.	14µM	.	?
COc1cc(/C=C/C(=O)N2CCCCC2=O)cc(OC)c1OC	.	.	11.2µM	?	/
CN1CCN(C2=C(NS(=O)(=O)c3ccccc3)C(=O)c3ccccc3C2=O)CC1	/	-46	/	/	?
Cc1ccc(-n2nc(-c3ccc(N)cc3)cc2N)cc1	.	.	?	.	?
SMILES	Tau fluor counter	FBPA coupling cs	Tau ThT inhib	Tau FP inhib	USP1-UAF1 inh
CN1CCS/C1=C/C=C1\SC(=S)N(CC(=O)O)C1=O	.	.	15.8µM	.	25.1µM
CC1CCCN(C2=C(Cl)C(=O)N(c3cccc(Cl)c3)C2=O)C1 (configuration not stated)	?	.	14.1µM	17.8µM	.
CC(C)(C)C(=O)Nc1nc2nc(-c3ccccc3)cc(=O)n2[nH]1	.	/	.	.	.
COc1ccc(OCC(=O)OCc2cc(=O)n3cc(C)sc3n2)cc1	.	/	.	.	.
COc1ccccc1-c1ccc2ncnc(NCc3cnc(C)cn3)c2c1	/	.	/	/	/
O=C(N/N=C/c1cn(CCOc2ccccc2)c2ccccc12)c1ccncc1	14.1µM[quencher]	.	?	.	.
Cc1ccc(N2C(=O)CSCC2=O)cc1	.	.	.	.	.
Cn1cnc(S(=O)(=O)N2CCC(C(=O)N3CCN(c4ccccc4F)CC3)CC2)c1	.	/	.	.	.
O=C1C(NS(=O)(=O)c2cccs2)=C(N2CCOCC2)C(=O)c2ccccc21	?	.	16µM	?	.
O=[N+]([O-])c1ccc(O)c2ncccc12	.	-35.4	?	?	?
O=C(NCC1CCN(C(=O)c2ccc([N+](=O)[O-])cc2)CC1)c1ccc([N+](=O)[O-])cc1	/	.	/	/	.
C[C@@H]1CN([C@H](C)CO)S(=O)(=O)c2ccc(Br)cc2O[C@@H]1CN(C)Cc1ccc(-c2ccccc2)cc1	/	/	/	/	25µM
Cc1ccc(C(=O)C=Cc2ccc3c(c2)OCO3)c(C)c1	/	/	/	/	.
CC1CCN(c2nc(Cl)nc(Nc3ccc([N+](=O)[O-])cc3)n2)CC1	8.9µM[quencher]	.	?	?	.
COC(=O)c1ccc2c(c1)C(C)(C)C(/C=C/c1ccc(OC)c(OC)c1OC)=[N+]2C	.	/	?	.	.
CCOC(=O)c1ccccc1NC(=O)CSc1nnnn1C1CCCCC1	?	.	14.1µM	?	.
COc1ccccc1NS(=O)(=O)c1cc(NC(=O)Nc2ccccc2)ccc1N1CCCCC1	?	.	.	22µM	.
COc1ccc(-c2csc(/C(C#N)=C\c3ccc(O)c([N+](=O)[O-])c3)n2)cc1OC	4.5µM[quencher]	.	1.3µM	.	.
COc1ccc(Nc2nc(C)c(-c3ccccc3)s2)cc1	8.9µM[quencher]	.	5.6µM	.	.
CCc1ccc(NC2=NC(C(=O)c3ccccc3)CC(=O)N2)cc1 (configuration not stated)	.	.	.	.	.
CC(C)(C)c1cc[n+](C2=C([O-])c3ccccc3C(=O)/C2=N\S(=O)(=O)c2cccs2)cc1	?	-57.2	17.8µM	.	?
CCc1ccc2oc(C(=O)NCc3ccccc3)cc(=O)c2c1	.	/	.	.	.
O=C1C=C(NCc2ccc(Cl)cc2)CC(c2ccco2)C1 (configuration not stated)	.	.	.	.	.
CN(C)c1ccc(C(CNC(=O)c2ccccc2F)c2c[nH]c3ccccc23)cc1 (configuration not stated)	?	.	.	?	.
COc1ccc(OC)c(C=NN=Cc2cc(OC)ccc2OC)c1	/	/	/	/	.
CCN(CC)S(=O)(=O)c1cccc(N=Nc2sc(N)nc2C)c1	/	.	/	/	.
COc1ccc2ccccc2c1/C=N/NC(=O)c1cccc(Br)c1	.	.	?	?	.
C=CCn1c(SCC(=O)NC2CCCC2)nc2scc(-c3ccco3)c2c1=O	.	.	28µM	?	.
COc1ccc(OCCNc2cc(N3CCOCC3)ccc2[N+](=O)[O-])cc1	?	.	5µM	.	.
C=CC1=C(C(=O)O)N2C(=O)C(NC(=O)Cc3ccccc3)C2SC1 (configuration not stated)	.	-42	?	?	?

Bioassay records from PubChem.
